Shown are actives, neighbours in structure and some others; about 19% of the full set was active somewhere.
ELG1 DNA repair – blocks ELG1-dependent DNA repair in HEK293T cells; HEK293T ELG1-luciferase reporter, luminescence, 16 h; DNA damage induced by 5-fluorouridine; Potency, µM (top dose mostly 46.1 µM), for inactives: at the top dose activity change, negative = inhibition, actives largely listed as inhibitors; 2.3% of 330,000 active; AID 504467; further: potency means the concentration at half of the fitted maximal effect; nearly all actives have a fitted effect of over 55% in size
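HEK293T cells expressing luciferase-tagged ELG1 (2,000/well) received 5-Fluorouridine plus compound or DMSO for 16 hr at 37 °C. Luciferase was read by ONE-Glo luminescence after 30 min at room temperature.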
TDP1 cell CPT – DT40-hTDP1 cell growth loss with CPT; chicken DT40 Tdp1-/-;hTDP1 cells + 20 nM CPT, ATP luminescence, 48 h; 12% of 420,000 active; Potency, µM (series often up to 46.2 µM), for inactives: at the top dose activity change, negative = growth inhibition, hits mostly inhibitors; further: potency means the concentration at half of the fitted maximal effect; nearly all actives have a fitted effect of over 55% in size
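Cell growth measured by CellTiter-Glo luminescence after a minimum 48 h, 37 C compound exposure with 20 nM CPT in Tdp1-knockout DT40 cells stably expressing hTDP1, seeded 400/well; qHTS titration format.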
HT1080 IDH1KD tx – HT-1080 IDH1 knockdown cell toxicity (counter line); AID 686971; HT-1080 IDH1 knockdown viability, ATP luminescence, 48 h; 2% of 360,000 active; Potency, µM (titrated, usually from 46.1 µM), without a hit: at the top dose activity, negative = toxicity, usual class: cytotoxic;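 further: potency means the concentration at half of the fitted maximal effect; 0% = DMSO wells and -100% = cell-free medium wells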
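In this qHTS, HT-1080 cells depleted of IDH1 are exposed for 48 h at 37 °C to compound titrations. Toxicity is scored from CellTiter-Glo luminescence, with DMSO as full viability and medium alone as none.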
HT1080NT lethal – kills 2HG-producing HT-1080-NT fibrosarcoma cells; HT-1080-NT fibrosarcoma viability, CellTiter-Glo ATP luminescence, 48 h; Potency, µM (top dose mostly 46.1 µM), for the others: at the top dose activity, negative = less viability, actives largely listed as cytotoxic; 1.6% of 360,000 active;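 further: NT is the 2HG producing partner of a matched IDH1 knockdown line; potency means the concentration at half of the fitted maximal effect; 0% = DMSO-treated cells and -100% = media-only wells without cells; nearly all actives have a fitted effect of over 55% in size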
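Viability of the 2HG-overproducing fibrosarcoma line after 48 hours of compound exposure at 37 degrees C was determined by luminescence with CellTiter-Glo, and concentration-effect curves were then fitted and categorized.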
DT40 TDP1 no CPT – qHTS for Inhibitors of human tyrosyl-DNA phosphodiesterase 1 (TDP1): qHTS in cells in absence of CPT; DT40 Tdp1-/- hTDP1 cells, no CPT, ATP luminescence, 48 h; Potency, µM (titrated, usually from 46.2 µM), for inactives: at the top dose activity change, negative = growth inhibition, actives largely listed as inhibitors; 15% of 420,000 active; AID 686978, 2013; further: potency means the concentration at half of the fitted maximal effect; nearly all actives have a fitted effect of over 55% in size
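No-CPT arm: Tdp1-/-;hTDP1 DT40 cells (400/well) plus compounds, incubated ≥48 hr at 37 °C. Readout CellTiter-Glo luminescence.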
IL-1B inflam inh – blocks inflammasome-driven IL-1 beta release. THP-1 LPS/ATP IL-1B secretion, AlphaLISA, 16 h; stronger effect = lower value. activity change, % at 57.5 µM. AID 743279. 4.7% of 360,000 active; in the data active means activity change below about -50%; inconclusive means mostly about -30% to -49%
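Secreted IL-1B measured by AlphaLISA bead assay after 16 h compound exposure of THP-1 cells; compounds (final up to 57.5 uM) added 1 h before LPS (250 ng/mL) and ATP (1.25 mM) stimulation; lower signal means less secretion.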
Starred values were filed as active, the others as inactive; ? = inconclusive; nt = not tested or not shown; [ ] = another dose, or the depositor's remark. Unless noted, the call rests on the fitted dose curve; in most records, active means well fitted curve in the direction sought with a large enough effect; inconclusive means small, poorly fitted or top-dose-only effect, or another doubt; inactive means no such curve, though single readings can be large; an effect the other way counts as inactive or inconclusive. Unless noted, on the % scale 0 is the no-effect control and ±100 the full control effect.

SMILES | ELG1 DNA repair | TDP1 cell CPT | HT1080 IDH1KD tx | HT1080NT lethal | DT40 TDP1 no CPT | IL-1B inflam inh
OCCCCNCc1ccc(OCc2ccccc2)cc1 | ? | ? | -8% | -4% | ? | -1
COc1ccc(C(=O)OCC(=O)Nc2c(C)n(C)n(-c3ccccc3)c2=O)cc1 | 0% | 3% | 13% | 6%[9.24 µM] | 10% | 15
O=C(O)c1ccc(/C=C/c2nc3ccccc3c(=O)[nH]2)cc1 | 8% | -7% | -1% | -3% | -1% | 52
CCc1cc2c(=O)c(-c3nc4ccccc4n3C)c(C(C)C)oc2c(CN2CCN(C)CC2)c1O | ? | 7.3µM* | -6% | -12% | 12µM* | -8
COc1ccc(C2(CNC(=O)c3cc([N+](=O)[O-])cc([N+](=O)[O-])c3)CCCC2)cc1OC | ? | 21µM* | -3% | -14% | 16µM* | 23
O=c1c(-c2cc(-c3ccc(F)cc3)nc3c2COc2ccc(Cl)cc2-3)coc2ccc(F)cc12 | nt | 3% | nt | nt | -4% | nt
Cc1cc(C)cc(-n2ncc3c2CCCC3NC(=O)c2cc(C)[nH]n2)c1 (stereo not drawn) | ? | ? | -29% | -14% | ? | -15
NC(=O)CC(NC(=O)c1ccc(Cl)cc1)C(=O)NCCc1ccc(S(N)(=O)=O)cc1 (stereo not drawn) | 4% | 18% | 6% | 7% | 8% | 13
CC(C)CC(=O)Nc1nc(=S)ss1 | -21% | ? | -2%[9.24 µM] | -2% | 10µM* | -1
Cc1ccn2c(=O)cc(COc3ccc(NC(=O)COc4ccc(C)c(C)c4)cc3)nc2c1 | nt | 0% | nt | nt | 3% | nt
COc1cccc(/C=C2\SC(=S)N(CCCC(=O)N3CCCC3)C2=O)c1 | -17% | ? | -23% | -13% | 21µM* | -91*
C=CC[N+]1([C@H]2C[C@H]3[C@@H]4CC[C@H]5C[C@H](O)[C@@H](N6CCOCC6)C[C@]5(C)[C@H]4CC[C@]3(C)[C@H]2OC(C)=O)CCCC1 | nt | 2% | nt | nt | -23% | nt
COC(=O)c1ccc2nc(C3CCCCC3)c(Cc3ccccc3)n2c1 | nt | 16µM* | ? | ? | 9.2µM* | 20
CC1=CC2=NC(=O)CC(C)(C(=O)N(CC(=O)NC3CCCC3)Cc3ccccc3)N2C=C1 (stereo not drawn) | 8% | 9% | 8% | 12% | -2% | -4
CCCCn1nnnc1C(c1cc2ccccc2o1)N(Cc1ccccc1)Cc1ccccc1 (stereo not drawn) | nt | ? | 6% | -1% | 18µM* | 21
Cc1ccccc1OCC(=O)Nc1nc(-c2ccncc2)cs1 | ? | 21µM* | -10% | -16% | 15µM* | 13
Cn1c(=O)c2ccccc2n2c(CCl)nnc12 | -3% | 12µM* | ? | ? | 15µM* | -17
COc1ccccc1NS(=O)(=O)c1cc(NC(=O)C2CCCC2)ccc1N1CCOCC1 | 18% | 15µM* | -5% | -4% | ? | -24
COc1ccc(/C=C/C(=O)Nc2cccc(S(=O)(=O)N3CCCC3)c2)cc1OC | ? | ? | -21% | -5% | 21µM* | -27
CC(=O)Oc1cccc(C(=O)Nc2ccccc2C(=O)N2CCCC2)c1 | 14% | 11% | 5% | 5% | 15% | -1
CCOc1ccccc1CNS(=O)(=O)c1cc(-c2cc(C)no2)ccc1OC | -9% | ? | -3% | 0% | -20% | 5
CC(=O)Nc1ccc(-c2noc(-c3csc([C@@H]4C[C@H](O)[C@@H](CO)O4)n3)n2)cc1 | nt | -14% | 7% | ? | -15% | -55*
N#Cc1c(Cl)nc2c(c1C#N)CCCC2 | 0% | 6% | -3% | 3% | 18µM* | -4
CNC(=O)CCC(=O)Nc1ccc(C)cc1 | 0% | 2% | -2% | -2% | 22% | 12
CCOc1ccc(-n2cnc3sc(C)c(C)c3c2=O)cc1 | 2% | -12% | 14% | 21% | -26% | 2
SMILES | ELG1 DNA repair | TDP1 cell CPT | HT1080 IDH1KD tx | HT1080NT lethal | DT40 TDP1 no CPT | IL-1B inflam inh
Cc1ccc(CNS(=O)(=O)c2cc3c4c(c2)C(C)C(=O)N4CCC3)cc1 (stereo not drawn) | -5% | ? | -3% | -7% | -16% | 38
CCc1ccc(NC(=O)C(CC)Sc2nc3cc4c(cc3c(=O)n2Cc2ccco2)OCO4)cc1 (stereo not drawn) | 1% | 18µM* | -20% | -22% | ? | 0
COc1ccccc1N1CCN(S(=O)(=O)CCNC(=O)c2cccc(F)c2)CC1 | -15% | ? | -8% | 1% | ? | -14
COc1ccc(CCCc2nnc(SCC(=O)Nc3cc(F)ccc3C)o2)cc1 | nt | ? | nt | nt | 12µM* | nt
CC(=O)c1ccc(N2CCN(C(=O)C3CCCN(S(=O)(=O)c4ccc(Br)s4)C3)CC2)cc1 (stereo not drawn) | nt | 15µM* | nt | nt | 9.2µM* | nt
COc1ccc(C(CNC(=O)c2ccc(-c3ccccc3Cl)o2)N2CCCC2)cc1 (stereo not drawn) | nt | 5.2µM* | ? | ? | 4.1µM* | -11
CC(C)c1ccc(/C=c2\sc3n(c2=O)C(N)=C(C#N)C(c2ccc(C(C)C)cc2)C=3C(N)=O)cc1 (stereo not drawn) | nt | 5.8µM* | -21% | -15% | 7.3µM* | 30
CCOc1ncccc1C(=O)OCC(=O)NCc1ccccc1 | -2% | 5% | -4% | 0% | 13% | 9
N#Cc1cccnc1N1CCN(C(=O)c2cccs2)CC1 | 2% | 18% | 2% | 13% | -1% | -5
CCOC(=O)c1nc2cc3n(c(C)c-2c1C)C(C)C(CC)=C3C (stereo not drawn) | nt | 21µM* | -3% | 0% | 18µM* | -73*
CC(=O)c1ccc(N2CCN(S(=O)(=O)c3ccc(-c4cnc(C5CC5)o4)cc3)CC2)cc1 | ? | 3.3µM* | 21µM* | 15µM* | ? | 30
COc1cccc(NC(=O)c2ccccc2Oc2ccccc2)c1 | 4% | -7% | 10% | 11% | -8% | -24
CCOc1ccc(Br)cc1C1C(C(=O)Nc2ccccc2OC)=C(C)Nc2nnnn21 (stereo not drawn) | nt | -30% | nt | nt | -14% | nt
COc1ccccc1NC(=O)c1ccc(-c2ccc(Br)cc2)o1 | -20% | 7.3µM* | 18µM* | ? | 5.8µM* | 23
Cc1ccc(Cl)c(NC(=O)COC(=O)c2nn(C)c(=O)c3ccccc23)c1Cl | 18% | 21% | 15% | 3% | -8% | -11
C#CCOCCOCCOCCNc1nc(N2CCN(C(=O)[C@H](CCC(=O)O)n3cc([C@@H](N)CC(N)=O)nn3)CC2)nc(N2CCN(C(=O)[C@H](CCC(=O)O)n3cc([C@@H](N)CC(N)=O)nn3)CC2)n1 | 9% | -17% | 6% | 4% | -6% | 3
CCOC(=O)c1scc(-c2ccccc2)c1S(=O)(=O)Nc1ccccc1OC | nt | 18µM* | nt | nt | 21µM* | nt
NS(=O)(=O)OCCCc1ccc(C(F)(F)F)cc1 | -13% | ? | -1% | 20% | ? | 19
O=C(COC(=O)c1cc(Br)ccc1O)Nc1cccnc1Cl | -1% | -4% | 7% | 4% | 1% | 1

Source: PubChem (National Center for Advancing Translational Sciences (NCATS))
